The target of assay [1] is Nuclear receptor subfamily 1 group I member 2 (Mus musculus) (UniProt O54915). As to the kind of experiment: ATG_mPXR_XSP2: Attagene TRANS-FACTORIAL Multi-Species (XSP1) HepG2 Assay for mouse Pregnane X Receptor (PXR) (AID 2283831). The essentials:
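HepG2 cells transiently transfected with GAL4-UAS reporter units expressing chimeric NR-GAL4 proteins; reporter mRNA measured 24 h after dosing by RT-PCR with 6-FAM labelling and capillary electrophoresis, gain of signal relative to DMSO.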

The target in assay [2] is zebrafish Thyroid Hormone Receptor alpha (TRa), thraa (gene 30670) (UniProt Q98867). Briefly: ATG_zfTRa_XSP2: Attagene TRANS-FACTORIAL Multi-Species (XSP1) HepG2 Assay for zebrafish Thyroid Hormone Receptor alpha (TRa) (AID 2283832).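 Note: actives raise zebrafish TRa-Gal4 reporter transcript above DMSO baseline.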 The essentials:
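Chimeric receptor-Gal4 activity was assessed in transfected human liver HepG2 cells 24 h after dosing, using reporter transcript levels detected by RT-PCR and capillary electrophoresis. DMSO served as baseline.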

Assay [3] deals with zebrafish Peroxisome Proliferator-activated Receptor gamma (PPARg), gene 557037. Briefly: ATG_zfPPARg_XSP2: Attagene TRANS-FACTORIAL Multi-Species (XSP2) HepG2 Assay for zebrafish Peroxisome Proliferator-activated Receptor gamma (PPARg) (AID 2283833).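 Note: actives increase reporter signal over DMSO so AC50 reflects activation.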 The gist of the method: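 HepG2 cells transiently transfected with GAL4-UAS reporter units expressing a zebrafish PPARg–GAL4 chimera; compound exposure 24 h. Reporter mRNA quantified by RT-PCR with fluorescent labelling and capillary electrophoresis; gain of signal fitted relative to DMSO baseline.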

Assay [4] concerns turtle Thyroid Hormone Receptor, alpha (TRa), gene 101949057. As to the kind of experiment: ATG_trTRa_XSP2: Attagene TRANS-FACTORIAL Multi-Species (XSP1) HepG2 Assay for turtle Thyroid Hormone Receptor, alpha (TRa) (AID 2283834).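 Note: hits raise reporter mRNA over the DMSO baseline so AC50 marks activators.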 The essentials:
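HepG2 cells transiently transfected with multiplexed GAL4-UAS reporter units expressing chimeric NR-Gal4 proteins were dosed for 24 hours. Reporter mRNA was quantified by RT-PCR with 6-FAM labelling and capillary electrophoresis, gain of signal scored against DMSO.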

Assay [5] can be described thus: ATG_M_61_XSP2: Attagene TRANS-FACTORIAL Multi-Species (XSP2) HepG2 Assay for M61 Transcription Factor (Internal Marker) (AID 2283835; active = hit-call score of the fitted dose curve at least 0.9, where 1 is the maximum; inactive = score below 0.9;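 note: reporter mRNA of an internal background marker read by RT-PCR and capillary electrophoresis; active means a rise in signal above the DMSO baseline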). The gist of the method:
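First, HepG2 cells are transfected with reporter units under GAL4-UAS control. Next, chemicals are applied for 24 h. Then total RNA is reverse-transcribed, amplified, fluorescently labelled and sized by capillary electrophoresis, with gain of signal scored against DMSO.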

Assay [6] deals with zebrafish Thyroid Hormone Receptor beta (TRb), thrb (gene 30607) (UniProt Q9PVE4). Briefly: ATG_zfTRb_XSP2: Attagene TRANS-FACTORIAL Multi-Species (XSP1) HepG2 Assay for zebrafish Thyroid Hormone Receptor beta (TRb) (AID 2283836). The gist of the method: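 Fluorescence of labelled reporter cDNA fragments, separated by capillary electrophoresis, gives mRNA induction from exogenous NR-Gal4 chimeras in transiently transfected HepG2 cells after 24 h dosing; 3 nM 6-alpha-fluorotestosterone and 1.5 nM norgestrel included in the run.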
Chain of zebrafish Thyroid Hormone Receptor beta (TRb), thrb (gene 30607) (Q9PVE4 whole entry, looked up, the tested form may be a part): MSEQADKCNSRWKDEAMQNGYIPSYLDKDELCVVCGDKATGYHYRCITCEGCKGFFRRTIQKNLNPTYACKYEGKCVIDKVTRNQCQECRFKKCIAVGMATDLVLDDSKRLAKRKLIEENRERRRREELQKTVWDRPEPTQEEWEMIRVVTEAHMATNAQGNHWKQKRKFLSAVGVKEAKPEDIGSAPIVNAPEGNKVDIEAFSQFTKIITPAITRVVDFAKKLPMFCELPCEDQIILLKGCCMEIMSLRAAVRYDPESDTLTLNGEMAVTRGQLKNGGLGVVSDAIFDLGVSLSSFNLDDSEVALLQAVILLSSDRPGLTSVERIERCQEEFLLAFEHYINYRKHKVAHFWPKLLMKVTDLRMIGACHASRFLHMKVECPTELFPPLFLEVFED

Assay [7] can be described thus: ATG_XTT_Cytotoxicity_XSP2: Cytotoxicity Assessment in the Attagene TRANS-FACTORIAL Multi-Species (XSP2) HepG2 Assay (AID 2283837). The essentials: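 HepG2 cells, transiently transfected with multiple reporter constructs, exposed to chemical for 24 h. Cell number assessed with XTT fluorescence read-out; loss of signal fitted relative to DMSO.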
Assay [8] has as its target human Thyroid hormone Receptor alpha (TRa), THRA (gene 7067) (UniProt P10827). As to the kind of experiment: ATG_hTRa_XSP2: Attagene TRANS-FACTORIAL Multi-Species (XSP2) HepG2 Assay for human Thyroid hormone Receptor alpha (TRa) (AID 2283838). The essentials:
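HepG2 cells transiently transfected with multiplexed GAL4-UAS reporter units and exogenous NR-GAL4 chimeras; 24 h chemical exposure with 3 nM 6-alpha-fluorotestosterone and 1.5 nM norgestrel present. Reporter mRNA measured by RT-PCR, FAM labelling, HpaI digestion, capillary electrophoresis; gain-of-signal versus DMSO.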

For assay [9], the target named is frog Thyroid hormone Receptor alpha (TRa), thra-a (gene 397942) (UniProt P15204). As to the kind of experiment: ATG_frTRa_XSP2: Attagene TRANS-FACTORIAL Multi-Species (XSP2) HepG2 Assay for frog Thyroid hormone Receptor alpha (TRa) (AID 2283839). The gist of the method:
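HepG2 cells transiently transfected with multiplexed GAL4-UAS reporter units expressing chimeric frog TRα-Gal4; reporter mRNA read 24 h after dosing by RT-PCR, FAM-labelled primer extension, HpaI digest and capillary electrophoresis. Gain of signal fitted versus DMSO.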

Assay [10] addresses human Thyroid hormone Receptor beta (TRb), THRB (gene 7068) (UniProt P10828). Briefly: ATG_hTRb_XSP2: Attagene TRANS-FACTORIAL Multi-Species (XSP2) HepG2 Assay for human Thyroid hormone Receptor beta (TRb) (AID 2283840).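 Note: actives raise reporter mRNA so potency reflects agonist-like gain of signal.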 The gist of the method:
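HepG2 cells were transiently transfected with GAL4-UAS multiplexed reporter units expressing chimeric NR-Gal4 proteins, dosed 24 h; reporter mRNA was quantified by RT-PCR, fluorescent labeling, HpaI digestion and capillary electrophoresis, fitted for gain of signal versus DMSO.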

The target in assay [11] is PGR (gene 5241) (UniProt P06401). Briefly: TOX21_PR_BLA_Followup_Agonist_ratio: Tox21 HEK293 Progesterone Receptor (PR) Agonism Beta-lactamase Follow-Up Assay, Ratio (AID 2283933). The gist of the method:
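Agonist-mode follow-up in HEK293T cells carrying a UAS-driven beta-lactamase reporter, grown in 2% charcoal-stripped serum. Compounds act for 16 hr; activity is the ch2/ch1 cleavage ratio, with same-well CellTiter-Glo viability run in parallel.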

The target is the same in assay [12]. As to the kind of experiment: TOX21_PR_LUC_Followup_Agonist: Tox21 HEK293 Progesterone Receptor (PR) Agonism Luciferase Follow-Up Assay (AID 2283937; active = hit-call score of the fitted dose curve at least 0.9, where 1 is the maximum; inactive = score below 0.9). The essentials:
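Agonist mode: reporter cells carrying PR-A and luciferase are treated 16 h with test compounds at 37C. Luciferase induction is measured by luminescence and fitted upward against DMSO.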

The target of assay [13] is Thyroid hormone receptor alpha (Rattus norvegicus) + Thyroid hormone receptor beta (Rattus norvegicus) (UniProt P18113+P63059). As to the kind of experiment: TOX21_TR_LUC_GH3_Agonist_Followup: Tox21 GH3 Thyroid Hormone Receptor Agonism Luciferase Follow-Up Assay (AID 2283939). The gist of the method:
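Rat GH3 cells (1,500/well) in serum-free assay medium, treated with 15-point series, 92 uM to 5 nM final, for 24 h at 37C. Luciferase via ONE-Glo luminescence; gain of signal fitted against DMSO, T3 positive control.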

Where “and” joins values, the source holds several entries; their conditions need not be identical. Equal values may be shown once. Results filed as inconclusive are left out. Calls of active or inactive are those of the source. Rule for the calls, unless noted: active = hit-call score of the fitted dose curve at least 0.9, where 1 is the maximum; inconclusive = response in the unintended direction; inactive = score below 0.9.

Chain of frog Thyroid hormone Receptor alpha (TRa), thra-a (gene 397942) (P15204 whole entry, looked up, the tested form may be a part): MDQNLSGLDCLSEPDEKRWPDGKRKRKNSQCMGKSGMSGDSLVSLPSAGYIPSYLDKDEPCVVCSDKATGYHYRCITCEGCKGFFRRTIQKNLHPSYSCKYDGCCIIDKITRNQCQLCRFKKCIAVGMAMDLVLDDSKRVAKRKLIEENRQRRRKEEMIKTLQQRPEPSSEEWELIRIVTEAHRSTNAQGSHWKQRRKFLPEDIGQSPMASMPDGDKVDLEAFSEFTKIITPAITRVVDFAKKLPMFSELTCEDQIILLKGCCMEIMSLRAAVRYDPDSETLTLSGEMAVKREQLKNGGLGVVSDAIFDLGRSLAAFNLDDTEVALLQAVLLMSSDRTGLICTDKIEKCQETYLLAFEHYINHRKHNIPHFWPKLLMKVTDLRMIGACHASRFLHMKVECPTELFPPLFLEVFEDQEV
Chain of zebrafish Thyroid Hormone Receptor alpha (TRa), thraa (gene 30670) (Q98867 whole entry, looked up, the tested form may be a part): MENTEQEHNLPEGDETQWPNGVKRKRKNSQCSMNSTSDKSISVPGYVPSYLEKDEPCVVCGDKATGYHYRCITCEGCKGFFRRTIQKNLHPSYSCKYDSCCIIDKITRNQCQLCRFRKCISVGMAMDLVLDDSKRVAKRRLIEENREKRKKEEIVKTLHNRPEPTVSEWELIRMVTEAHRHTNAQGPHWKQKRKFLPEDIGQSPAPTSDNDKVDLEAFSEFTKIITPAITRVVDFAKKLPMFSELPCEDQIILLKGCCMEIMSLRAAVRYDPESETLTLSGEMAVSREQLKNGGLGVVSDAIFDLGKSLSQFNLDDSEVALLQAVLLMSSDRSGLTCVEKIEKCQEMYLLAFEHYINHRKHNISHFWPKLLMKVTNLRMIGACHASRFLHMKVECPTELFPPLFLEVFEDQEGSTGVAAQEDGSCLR
Chain of human Thyroid hormone Receptor alpha (TRa), THRA (gene 7067) (P10827 whole entry, looked up, the tested form may be a part): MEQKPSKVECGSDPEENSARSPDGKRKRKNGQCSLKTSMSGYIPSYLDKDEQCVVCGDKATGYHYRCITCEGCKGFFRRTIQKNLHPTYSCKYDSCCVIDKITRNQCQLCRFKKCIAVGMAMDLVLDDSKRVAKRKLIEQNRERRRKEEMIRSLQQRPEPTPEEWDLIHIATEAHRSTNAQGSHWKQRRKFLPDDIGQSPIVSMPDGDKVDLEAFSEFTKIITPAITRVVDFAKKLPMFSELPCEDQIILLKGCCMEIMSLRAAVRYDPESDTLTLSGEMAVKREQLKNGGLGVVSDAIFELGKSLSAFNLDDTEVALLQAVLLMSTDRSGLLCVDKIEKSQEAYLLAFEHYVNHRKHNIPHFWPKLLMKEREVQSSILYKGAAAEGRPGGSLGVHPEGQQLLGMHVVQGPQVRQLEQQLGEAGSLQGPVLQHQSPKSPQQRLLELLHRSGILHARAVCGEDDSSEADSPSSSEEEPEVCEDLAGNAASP
Chain of human Thyroid hormone Receptor beta (TRb), THRB (gene 7068) (P10828 whole entry, looked up, the tested form may be a part): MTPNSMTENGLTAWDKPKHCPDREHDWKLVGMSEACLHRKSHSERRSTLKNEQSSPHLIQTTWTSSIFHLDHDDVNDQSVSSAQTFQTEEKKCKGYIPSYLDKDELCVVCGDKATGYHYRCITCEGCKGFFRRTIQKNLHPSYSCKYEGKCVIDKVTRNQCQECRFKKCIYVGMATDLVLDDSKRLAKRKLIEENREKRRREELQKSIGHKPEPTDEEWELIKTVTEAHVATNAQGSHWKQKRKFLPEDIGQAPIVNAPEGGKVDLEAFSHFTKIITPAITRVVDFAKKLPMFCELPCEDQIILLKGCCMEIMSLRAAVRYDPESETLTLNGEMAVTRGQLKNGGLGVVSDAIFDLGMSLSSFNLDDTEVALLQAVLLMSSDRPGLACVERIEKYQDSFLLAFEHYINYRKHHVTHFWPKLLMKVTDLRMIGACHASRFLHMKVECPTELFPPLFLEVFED
Chain of PGR (gene 5241) (P06401 whole entry, looked up): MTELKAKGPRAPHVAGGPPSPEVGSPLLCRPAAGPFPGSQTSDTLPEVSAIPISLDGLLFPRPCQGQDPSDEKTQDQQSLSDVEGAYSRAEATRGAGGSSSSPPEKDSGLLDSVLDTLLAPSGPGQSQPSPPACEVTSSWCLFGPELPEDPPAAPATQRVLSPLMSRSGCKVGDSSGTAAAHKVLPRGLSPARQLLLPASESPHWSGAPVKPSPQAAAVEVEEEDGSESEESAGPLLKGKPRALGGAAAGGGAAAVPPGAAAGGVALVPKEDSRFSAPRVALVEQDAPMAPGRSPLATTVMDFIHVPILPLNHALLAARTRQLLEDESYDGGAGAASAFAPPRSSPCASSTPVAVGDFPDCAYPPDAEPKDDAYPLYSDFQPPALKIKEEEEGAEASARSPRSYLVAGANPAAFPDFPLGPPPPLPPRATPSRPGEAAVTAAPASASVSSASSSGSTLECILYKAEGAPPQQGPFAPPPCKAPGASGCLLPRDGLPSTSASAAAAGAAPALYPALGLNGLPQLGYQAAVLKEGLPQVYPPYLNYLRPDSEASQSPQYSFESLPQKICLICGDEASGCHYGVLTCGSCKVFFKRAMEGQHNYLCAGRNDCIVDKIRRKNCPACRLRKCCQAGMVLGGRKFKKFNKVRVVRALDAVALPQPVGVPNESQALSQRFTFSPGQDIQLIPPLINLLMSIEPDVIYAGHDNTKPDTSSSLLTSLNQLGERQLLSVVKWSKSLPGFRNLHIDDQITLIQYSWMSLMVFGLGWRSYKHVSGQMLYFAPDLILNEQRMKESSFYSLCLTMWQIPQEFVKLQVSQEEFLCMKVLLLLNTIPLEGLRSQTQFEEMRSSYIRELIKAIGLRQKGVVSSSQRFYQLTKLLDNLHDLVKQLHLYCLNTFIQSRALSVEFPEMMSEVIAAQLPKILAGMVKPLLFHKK
Chain of Thyroid hormone receptor alpha (Rattus norvegicus) + Thyroid hormone receptor beta (Rattus norvegicus) (P63059 whole entry, looked up): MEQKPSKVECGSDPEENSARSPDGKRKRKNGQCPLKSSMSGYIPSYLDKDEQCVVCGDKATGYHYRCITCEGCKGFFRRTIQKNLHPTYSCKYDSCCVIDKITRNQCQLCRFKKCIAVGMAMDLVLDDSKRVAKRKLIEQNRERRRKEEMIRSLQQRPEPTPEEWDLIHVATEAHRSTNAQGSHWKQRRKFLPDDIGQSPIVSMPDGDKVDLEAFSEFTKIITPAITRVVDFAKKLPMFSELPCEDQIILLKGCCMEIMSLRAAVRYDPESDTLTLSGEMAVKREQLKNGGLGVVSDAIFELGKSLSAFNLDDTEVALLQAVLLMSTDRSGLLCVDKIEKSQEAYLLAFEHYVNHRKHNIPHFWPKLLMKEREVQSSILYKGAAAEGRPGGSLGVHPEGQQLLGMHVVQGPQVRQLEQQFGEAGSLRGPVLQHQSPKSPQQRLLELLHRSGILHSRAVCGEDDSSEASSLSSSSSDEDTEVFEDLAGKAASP
Chain of Thyroid hormone receptor alpha (Rattus norvegicus) + Thyroid hormone receptor beta (Rattus norvegicus) (P18113 whole entry, looked up): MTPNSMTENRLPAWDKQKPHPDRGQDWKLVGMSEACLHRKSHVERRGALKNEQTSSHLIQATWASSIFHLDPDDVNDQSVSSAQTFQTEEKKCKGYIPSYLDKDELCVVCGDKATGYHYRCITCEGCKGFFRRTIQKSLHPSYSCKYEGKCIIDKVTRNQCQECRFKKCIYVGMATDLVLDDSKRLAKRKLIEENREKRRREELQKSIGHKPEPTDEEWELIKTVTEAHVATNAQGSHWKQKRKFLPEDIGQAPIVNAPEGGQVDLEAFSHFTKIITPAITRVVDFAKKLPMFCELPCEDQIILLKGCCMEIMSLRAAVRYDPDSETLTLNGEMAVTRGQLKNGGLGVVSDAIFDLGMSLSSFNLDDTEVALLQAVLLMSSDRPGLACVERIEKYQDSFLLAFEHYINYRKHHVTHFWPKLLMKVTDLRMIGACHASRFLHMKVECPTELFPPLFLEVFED
Chain of Nuclear receptor subfamily 1 group I member 2 (Mus musculus) (O54915 whole entry, looked up, the tested form may be a part): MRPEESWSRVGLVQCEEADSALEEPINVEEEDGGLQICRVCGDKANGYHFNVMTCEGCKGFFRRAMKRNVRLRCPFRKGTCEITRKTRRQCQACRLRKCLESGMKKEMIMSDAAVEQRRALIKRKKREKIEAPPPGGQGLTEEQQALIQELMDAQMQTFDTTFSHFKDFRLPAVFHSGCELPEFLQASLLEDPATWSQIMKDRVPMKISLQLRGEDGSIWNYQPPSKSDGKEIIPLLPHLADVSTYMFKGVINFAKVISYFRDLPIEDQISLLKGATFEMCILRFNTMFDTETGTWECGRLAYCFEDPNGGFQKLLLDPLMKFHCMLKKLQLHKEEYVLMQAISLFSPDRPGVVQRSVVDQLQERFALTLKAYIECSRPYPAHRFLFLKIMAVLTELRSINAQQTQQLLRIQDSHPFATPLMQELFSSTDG

A word on the AC50: it is the concentration at which the activity in the assay is half-maximal. In the case of `COC(=O)c1c(C)cc(O)c(C)c1O`, the concentration at half-maximal activity (AC50) in [1] is 10.7 µM (active) and 27.3 µM (active). For the same molecule, the outcome in assay [2], in assay [3], in assay [4], in [5], in assay [6] and in assay [7] was inactive. Moreover, the result in assay [8], in assay [9] and in [10] was inactive.

`O=C(c1ccc(O)cc1)c1ccc(O)cc1O`: the outcome in [2], in assay [5], in assay [6], in assay [8], in [9] and in assay [10] was inactive.

For `CC(C)(c1cc(Br)c(OCCO)c(Br)c1)c1cc(Br)c(OCCO)c(Br)c1`, the result with PGR (gene 5241) [11] and with PGR (gene 5241) [12] was inactive.

Consider `NC(CO)(CO)CO`, for which the AC50 in assay [13] was 10.6 µM (active).

For `CCCCCCC(O)CO` (stereo not given), the outcome in [13] was inactive.

The values are drawn from PubChem BioAssay (EPA / NIEHS).
